Some test systems named below: SR leukemia; RPMI-8226 leukemia; OVCAR-8 ovarian; OVCAR-5 ovarian; SK-OV-3 ovarian; IGROV1 ovarian; OVCAR-3 ovarian; HS 578T breast; NCI/ADR-RES ovarian; OVCAR-4 ovarian.
Common to all, as to assay: NCI-60 one-dose screen, 48 h (100 = growth as untreated, 0 = no growth, -100 = all killed)
Common to all, as to settings: 10 µM

Structures are written as SMILES. The panel holds about 83,000 compounds, 20% with a hit somewhere; the sample as a whole holds those more often.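 Step 1: grow cells in 96-well plates. Step 2: add test compound at a single concentration. Step 3: incubate 48 h. Step 4: record percent growth.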 Values without a mark were called inactive. Active and inactive are the calls of the source. Rule for the calls: active = growth percent below 10; inactive = the rest.

With `COc1ccc(C2=Cn3c(CCC(=O)c4nc5ccccc5[nH]4)nnc3SC2)cc1`, the growth with SR leukemia was 18.9%; in the experiment with RPMI-8226 leukemia, 61.7%; in the experiment with OVCAR-8 ovarian it was 120%; with OVCAR-5 ovarian, 116%; with SK-OV-3 ovarian, 120%; in the experiment on IGROV1 ovarian, 91.6%. Moreover, the growth with OVCAR-3 ovarian is 113%; with HS 578T breast, 92.8%; in the experiment on NCI/ADR-RES ovarian, 105%.
In the case of `CN(C)CCOc1cccc(-c2nc3sccn3c2-c2ccnc(S(C)(=O)=O)n2)c1`, the growth with SR leukemia is 102%; in the experiment with RPMI-8226 leukemia it was 94.7%; with OVCAR-8 ovarian it was 100%; with OVCAR-4 ovarian it was 75.8%; in the experiment with SK-OV-3 ovarian, 96.5%; with IGROV1 ovarian it was 94.3%. The growth in the experiment on OVCAR-3 ovarian was 93.6%; in the experiment on HS 578T breast, 86.4%; with NCI/ADR-RES ovarian, 101%.
Consider `O=c1oc2c(cc1-c1ccc(F)cc1)C(O)Oc1ccccc1-2` (configuration not stated), for which the growth was 58.1% with SR leukemia; 90.8% in the experiment on RPMI-8226 leukemia; 100% in the experiment with OVCAR-8 ovarian; 90.6% in the experiment with OVCAR-4 ovarian; 105% in the experiment with SK-OV-3 ovarian; 80.4% in the experiment with OVCAR-3 ovarian. The growth in the experiment on HS 578T breast was 16.6%; in the experiment with NCI/ADR-RES ovarian, 54.5%.
As for `O=C1CC(SC(=S)C2CCCC2=O)C(=O)N1` (configuration not stated), the growth in the experiment with SR leukemia is 89.9%; with RPMI-8226 leukemia, 100%; in the experiment with OVCAR-8 ovarian, 96.3%; in the experiment on OVCAR-4 ovarian it was 106%; in the experiment on SK-OV-3 ovarian, 105%; in the experiment on OVCAR-3 ovarian, 109%. For the same compound, the growth in the experiment with HS 578T breast and in the experiment with NCI/ADR-RES ovarian was 104% in each case.
In the case of `O=C(N/N=C/c1c(Cl)cccc1Cl)c1ccccc1Nc1cccc(C(F)(F)F)c1`, the growth with SR leukemia is 70.8%; with RPMI-8226 leukemia it was 82.5%; in the experiment with OVCAR-8 ovarian it was 103%; with OVCAR-4 ovarian it was 99.1%; with SK-OV-3 ovarian, 107%; in the experiment with IGROV1 ovarian, 74.9%. Also, the growth was 104% with OVCAR-3 ovarian, 85% in the experiment on HS 578T breast and 100% with NCI/ADR-RES ovarian.
For `CN(C)CCN(Cc1ccccc1)c1ccc2ccccc2n1`, the growth with SR leukemia is 98.6%; in the experiment with RPMI-8226 leukemia, 89.5%; in the experiment on OVCAR-8 ovarian, 102%; in the experiment with OVCAR-4 ovarian, 97.4%; with SK-OV-3 ovarian, 97.2%; in the experiment with IGROV1 ovarian, 95.1%. Further, the growth in the experiment on OVCAR-3 ovarian was 103%; with HS 578T breast, 92.4%; with NCI/ADR-RES ovarian, 94.2%.
Take `CCOC(=O)C(C)(c1ccccc1)c1ccccc1`: the growth is 100% with SR leukemia; 101% with RPMI-8226 leukemia; 105% in the experiment on OVCAR-8 ovarian; 111% with OVCAR-4 ovarian; 98.9% in the experiment with SK-OV-3 ovarian; 106% in the experiment on IGROV1 ovarian. Further, the figures for the growth in the experiment on HS 578T breast and in the experiment on NCI/ADR-RES ovarian were 111% and 106%, respectively.
With `CCN(CC)CCCC(C)Nc1c2ccc(Cl)cc2nc2ccc(OC)cc12` (configuration not stated), the growth in the experiment on SR leukemia is 0.997% (active); in the experiment with RPMI-8226 leukemia, -6.19% (active); in the experiment with OVCAR-8 ovarian, 16.6%; in the experiment with OVCAR-4 ovarian, -7.7% (active); in the experiment with SK-OV-3 ovarian, 39.3%; with OVCAR-3 ovarian it was 31%. Also, the figures for the growth in the experiment with HS 578T breast and with NCI/ADR-RES ovarian were 57.4% and 31.9%, respectively.
`COc1cc(C(=O)/C=C/c2c[nH]c3ccccc23)cc(OC)c1OC`: the growth in the experiment with SR leukemia is 14.3%; with RPMI-8226 leukemia, 10.3%; in the experiment with OVCAR-8 ovarian, 15.9%; in the experiment on OVCAR-4 ovarian, 49.4%; in the experiment on SK-OV-3 ovarian it was 17.7%; in the experiment with IGROV1 ovarian, 27.7%. For the same compound, the values for the growth in the experiment with OVCAR-3 ovarian, in the experiment on HS 578T breast and in the experiment on NCI/ADR-RES ovarian were -8.84% (active), 49.9% and 9.93% (active), respectively.
Take `CCOc1ccccc1/C=N/N1CCCCCC1`: the growth with SR leukemia is 89.3%; in the experiment on RPMI-8226 leukemia, 110%; with OVCAR-8 ovarian, 103%; with OVCAR-5 ovarian, 107%; with SK-OV-3 ovarian it was 95.9%; with OVCAR-3 ovarian, 97.1%. In addition, the figures for the growth with HS 578T breast and with NCI/ADR-RES ovarian were 96% and 100%, respectively.
With `COc1cc2c(cc1OC)C(C(CCCCCC(CCC(C)C)C1NCCc3cc(OC)c(OC)cc31)CCC(C)C)NCC2` (configuration not stated), the growth with SR leukemia is 12.1%; in the experiment with RPMI-8226 leukemia it was -57.1% (active); in the experiment on OVCAR-8 ovarian it was -89.3% (active); in the experiment on OVCAR-4 ovarian, -100% (active); in the experiment with SK-OV-3 ovarian, -99.5% (active); in the experiment on OVCAR-3 ovarian it was -99.9% (active). Besides, the results for the growth in the experiment with HS 578T breast and with NCI/ADR-RES ovarian were -41% (active) and -95.9% (active), respectively.
With `CCOC(=O)c1cc(C(=O)c2ccc(OC)c(OC)c2)n2ccncc12`, the growth in the experiment on SR leukemia was 78.5%; with RPMI-8226 leukemia it was 88.3%; with OVCAR-8 ovarian it was 94.9%; with OVCAR-4 ovarian, 104%; with SK-OV-3 ovarian it was 64.2%; in the experiment with IGROV1 ovarian, 102%. Moreover, the growth in the experiment with OVCAR-3 ovarian is 108%; in the experiment on HS 578T breast, 102%; in the experiment on NCI/ADR-RES ovarian, 96.9%.
`Nc1ccn(Cc2nnc(CCC(=O)c3nc4ccccc4[nH]3)o2)c(=O)n1`: the growth in the experiment on SR leukemia was 14.9%; with RPMI-8226 leukemia it was 73.1%; in the experiment on OVCAR-8 ovarian, 88.5%; in the experiment with OVCAR-5 ovarian it was 98%; with SK-OV-3 ovarian, 98.7%; in the experiment on IGROV1 ovarian, 65.3%. The values for the growth in the experiment on OVCAR-3 ovarian, in the experiment on HS 578T breast and in the experiment on NCI/ADR-RES ovarian were 102%, 81.3% and 86.1%, respectively.
With `C=CCSC(CC)(CC)C(=O)NC`, the growth in the experiment with SR leukemia is 99.3%; in the experiment on RPMI-8226 leukemia, 101%; in the experiment with OVCAR-8 ovarian, 105%; in the experiment with OVCAR-4 ovarian, 109%; in the experiment with SK-OV-3 ovarian, 105%; in the experiment on IGROV1 ovarian, 113%. For the same compound, the values for the growth with OVCAR-3 ovarian, in the experiment on HS 578T breast and with NCI/ADR-RES ovarian were 112%, 106% and 107%, respectively.
Consider `Oc1ccc(-c2[nH]c3ccccc3c2-c2nc3ccccc3o2)cc1`, for which the growth is 14.8% in the experiment with SR leukemia; 86.6% in the experiment with RPMI-8226 leukemia; 91.9% in the experiment with OVCAR-8 ovarian; 80.6% in the experiment on OVCAR-5 ovarian; 72.9% in the experiment with SK-OV-3 ovarian; 52.6% in the experiment with IGROV1 ovarian. Further, the growth with OVCAR-3 ovarian is 74.1%; in the experiment on HS 578T breast, 81.4%; in the experiment on NCI/ADR-RES ovarian, 32.5%.
On to `CCOC(=O)/C(=C(\C)N)C1CC(=O)NC1=O` (configuration not stated), for which the growth is 102% in the experiment on SR leukemia; 101% in the experiment on RPMI-8226 leukemia; 99.7% in the experiment on OVCAR-8 ovarian; 102% with OVCAR-5 ovarian; 118% in the experiment on IGROV1 ovarian; 109% in the experiment on OVCAR-3 ovarian. Also, the growth was 97.5% in the experiment on HS 578T breast and 92.8% in the experiment with NCI/ADR-RES ovarian.
